From PubChem BioAssay AID1347165 (National Center for Advancing Translational Sciences (NCATS), 2019) come the findings set out here.

Structures are written as SMILES. Screen size: about 220,000 compounds; about 5,700 (2.6%) were called active. About 18% were inconclusive and are not listed. The sample as a whole holds a higher share of actives than the screen did. A number with no mark means an inactive call. The call rests on the fitted dose curve; in most records, active means well fitted inhibition curve with a large enough effect; inconclusive means small, poorly fitted or top-dose-only effect; inactive means no such curve, though single readings can be large or run the other way.
Potency means the concentration at half of the fitted maximal effect.

Chain of Lysine-specific demethylase 5B (Homo sapiens) (Q9UGL1 whole entry, looked up): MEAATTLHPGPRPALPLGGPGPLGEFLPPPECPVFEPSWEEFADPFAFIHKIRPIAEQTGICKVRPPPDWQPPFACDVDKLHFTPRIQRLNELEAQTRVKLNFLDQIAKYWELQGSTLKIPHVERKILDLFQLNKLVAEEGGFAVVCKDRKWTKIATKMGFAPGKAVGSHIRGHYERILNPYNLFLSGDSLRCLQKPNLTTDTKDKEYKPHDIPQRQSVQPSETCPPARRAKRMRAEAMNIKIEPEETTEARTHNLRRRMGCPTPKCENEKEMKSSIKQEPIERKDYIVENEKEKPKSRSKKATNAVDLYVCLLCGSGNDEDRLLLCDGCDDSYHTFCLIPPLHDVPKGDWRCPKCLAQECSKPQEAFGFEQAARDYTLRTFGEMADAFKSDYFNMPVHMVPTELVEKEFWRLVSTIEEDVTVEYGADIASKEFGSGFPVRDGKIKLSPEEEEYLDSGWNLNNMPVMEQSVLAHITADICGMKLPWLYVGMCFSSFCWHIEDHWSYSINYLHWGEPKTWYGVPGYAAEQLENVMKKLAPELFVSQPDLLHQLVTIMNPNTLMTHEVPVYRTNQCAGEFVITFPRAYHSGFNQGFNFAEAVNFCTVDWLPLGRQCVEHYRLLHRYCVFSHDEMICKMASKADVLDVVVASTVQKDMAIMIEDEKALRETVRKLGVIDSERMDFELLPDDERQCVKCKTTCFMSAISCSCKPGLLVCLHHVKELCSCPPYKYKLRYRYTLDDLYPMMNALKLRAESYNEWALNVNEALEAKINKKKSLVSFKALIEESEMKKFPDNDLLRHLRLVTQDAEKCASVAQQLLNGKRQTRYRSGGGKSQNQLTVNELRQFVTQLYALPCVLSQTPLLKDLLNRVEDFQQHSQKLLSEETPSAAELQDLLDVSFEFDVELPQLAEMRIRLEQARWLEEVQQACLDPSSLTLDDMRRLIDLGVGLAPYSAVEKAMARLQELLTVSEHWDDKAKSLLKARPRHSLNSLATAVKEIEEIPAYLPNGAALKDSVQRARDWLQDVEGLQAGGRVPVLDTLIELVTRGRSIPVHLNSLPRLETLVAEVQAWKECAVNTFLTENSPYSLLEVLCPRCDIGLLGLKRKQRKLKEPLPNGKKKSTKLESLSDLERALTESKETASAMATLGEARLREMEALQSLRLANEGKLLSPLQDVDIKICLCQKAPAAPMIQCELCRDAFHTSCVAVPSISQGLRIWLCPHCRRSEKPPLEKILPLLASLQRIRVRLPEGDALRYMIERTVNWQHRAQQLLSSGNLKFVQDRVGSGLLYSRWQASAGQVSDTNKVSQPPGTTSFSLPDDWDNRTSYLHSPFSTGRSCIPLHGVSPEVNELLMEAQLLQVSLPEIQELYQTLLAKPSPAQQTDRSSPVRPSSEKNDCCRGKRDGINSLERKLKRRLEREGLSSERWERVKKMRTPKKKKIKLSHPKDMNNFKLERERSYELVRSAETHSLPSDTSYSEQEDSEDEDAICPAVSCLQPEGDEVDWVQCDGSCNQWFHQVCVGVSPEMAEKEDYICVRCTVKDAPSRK

The assay addresses Lysine-specific demethylase 5B (Homo sapiens) (UniProt Q9UGL1). Kind of assay: Primary screen for KDM5B Histone Demethylases FDH-coupled qHTS. Further: nearly all actives have a fitted effect of over 70% in size. On activity change, negative = inhibition: 0% is about no effect. The settings on record: FDH-coupled NADH fluorescence (FDH is formaldehyde dehydrogenase); series mostly up to 57.7 µM; activity change, negative = inhibition: at the top concentration. The essentials: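 Here, H3K4me3 peptide (12.5 µM in substrate mix) is demethylated by KDM5BΔAP, 200 nM final, after 10 min compound exposure. Formaldehyde product is coupled through FDH (0.25 U/mL in mix) to NADH fluorescence; 30-min ΔRFU feeds dose-response curves.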
Consider `O=C(NC/C(=N/NC(=O)c1cccnc1)c1ccccc1)c1ccccc1`, for which the “activity change, negative = inhibition” value is -10%. On the same count and under the same terms, next, `CC1C(=O)Nc2ccccc2N1C(=O)c1ccc(F)cc1F` (stereo not drawn): -16.2%; `Cc1ccc(S(=O)(=O)NC(=O)c2cccc(C)c2)cc1`: -7.21%; `Cc1nc(Cc2nn3c(-c4cc(Cl)ccc4F)nnc3s2)cs1`: 10.3%. Same read-out and setting: next, `COCC(=O)N1CCN(C2CCN(CCc3ccccc3)C2=O)CC1` (stereo not drawn): -20.4%. Take `COc1ccc(CN2CCc3ncc(C(=O)NCCOc4ccccc4)n3CC2)cn1`: the “activity change, negative = inhibition” value was 8.49% [at 86.2 µM].

With `CCCCN(CCCC)c1nc2ccccc2nc1C(C#N)C(=O)OC(C)C` (stereo not drawn), the “activity change, negative = inhibition” value is -8.23%. Regarding `CC(=O)Nc1cc(C(=O)NCc2ccc(F)cc2)ccc1Sc1ccc(F)cc1`, the “activity change, negative = inhibition” value was -10.4%.

As to `c1cc(-c2ccsc2)n2nc(C3CCCO3)nc2n1` (stereo not drawn), the Potency is 25.1 µM (active).

Regarding `COc1ccccc1-c1cc(-c2cn[nH]c2)c2cncn2c1`, the “activity change, negative = inhibition” value is -2460% [at 115 µM]. As to `CC1CNC(C)(C)C(O)C1` (stereo not drawn), the “activity change, negative = inhibition” value is 22.2%. On to `COc1cccc(C(=O)Oc2ccc(C3(c4ccc(OC(=O)c5cccc(OC)c5)cc4)OC(=O)c4ccccc43)cc2)c1`, for which the “activity change, negative = inhibition” value was 15.9%. `O=C(NCc1ccnc2[nH]ccc12)c1ccccn1`: the “activity change, negative = inhibition” value is 5.45% [at 86.2 µM]. Still for that read-out and setting: for `CCc1nc2nc3c(cn2n1)C(=O)CC(c1ccc(Cl)cc1)C3` (stereo not drawn) the value was -0.51%. Consider `CC(=O)NC1(C)CN(Cc2ccc(-c3ccc4c(ccn4C)c3)s2)C1`, for which the Potency is 35.5 µM (active). In the case of `CN(Cc1nccn1C)C(=O)c1cc(CN2CCC(Cc3ccccc3)CC2)on1`, the “activity change, negative = inhibition” value was -7.68%. As for `CC(OC(=O)CCCc1c[nH]c2ccccc12)C(=O)NC(N)=O` (stereo not drawn), the “activity change, negative = inhibition” value is -1.4%. `COC(=O)[C@H](C)NC(=O)C12CC3CC(CC(C3)C1)C2`: the “activity change, negative = inhibition” value is 16.7%. For the compound `CCOc1cccc(CN2CCC3(CC2)CN(C)CC3COC)c1` (stereo not drawn), the Potency is 14.1 µM (active). For the compound `Cc1ccc2c(CN3CCN(CCc4ccccn4)CC3)cc(=O)oc2c1`, the “activity change, negative = inhibition” value is -23.1%. Take `Cc1cnc(C)c(N2CCN(C(=O)[C@H]3CC[C@@H](N)C3)CC2)n1`: the Potency was 22.4 µM (active). `CC(=O)N1CCN(C(=O)CCC(=O)N2CCC(c3noc4cc(F)ccc34)CC2)CC1`: the “activity change, negative = inhibition” value was 12.5%.

As to `CSc1ccc(-c2ccc(C=O)cc2)cc1`, the Potency was 10 µM (active). For `COc1ccc(F)cc1-c1ncc2c(n1)OCCN(CC1CC1)C2=O`, the Potency was 35.5 µM (active). `CCN(CC)c1nc2ccccc2nc1C(=O)Nc1ccc(C)cc1C`: the “activity change, negative = inhibition” value is 8.4%. Same read-out and setting: for `O=C(CC(NC(=O)c1ccccc1)c1ccccc1)NCc1cccs1` (stereo not drawn) the value was 16.9%; for `O=C(O)CC1(CC(=O)NC2CCN(Cc3ccccc3)CC2)CCCC1`, 25.1%. As to `Cc1cccc(-c2noc([C@@H]3Cc4nc[nH]c4CN3C(=O)CCC(=O)O)n2)c1`, the “activity change, negative = inhibition” value is -20.1% [at 86.2 µM]. As to `C=CCNC(=O)C(NC(=O)c1cccc(OC)c1)C1CCN(C(=O)c2ccccc2F)CC1` (stereo not drawn), the Potency is 31.6 µM (active).

As to `O=C(NC1CCN(Cc2ccc(F)c(F)c2)CC1)c1ccc2nccn2c1`, the Potency is 28.2 µM (active). Regarding `COc1cccc(CC(=O)NC2CCN(c3cn[nH]c(=O)c3)CC2)c1`, the “activity change, negative = inhibition” value was -1.04%.

With `O=C(NCc1ccc(Cl)cc1)c1cccn2nccc12`, the Potency was 35.5 µM (active). With `Cc1csc2nc(COc3ccc(NC(=O)C4CCCCC4)cc3)cc(=O)n12`, the “activity change, negative = inhibition” value is -1%. Same read-out and setting: for `CC(=O)N1CC(CO)C2(CCN(C(=O)c3ccccc3Cl)CC2)C1` (stereo not drawn) the value was -9.24%; for `O=C(CSc1nnc2ccc(-c3ccncc3)nn12)N1CCCCC1`, 20.2%. In the case of `O=C1COc2ccc(-c3cncnc3)nc2CN1Cc1ccc(F)cc1`, the “activity change, negative = inhibition” value is -30.4% [at 86.2 µM]. Still for that read-out and setting: next, `COc1ccc2nc(SCC(=O)Nc3ncccn3)[nH]c2c1`: 10.3%. As to `N#Cc1cccc(Oc2cccc3cccnc23)c1C#N`, the “activity change, negative = inhibition” value is -19.6%. `NC(=O)c1cccc(-c2ncc3c(n2)OCCN(c2cccc(C(F)(F)F)c2)C3=O)c1`: the “activity change, negative = inhibition” value was -19.4% [at 86.2 µM]. Same read-out and setting: for `Cn1cc(-c2cc3n(n2)CCC(=O)N3CC(=O)NC2CCCCC2)c2ccccc21` the value was -3.82%; for `CCN1CCC(N(C(=O)c2cc3ccccc3n2C)C2CC2)CC1`, 0.923%. Turning to `Cn1c(CN2CCOCC2)nnc1C1CCN(c2ncccc2C#N)CC1`, the Potency is 31.6 µM (active). For `CC(NC(=O)CNC(=O)c1ccc(N2CCCC2=O)cc1)c1ccccc1Br` (stereo not drawn), the “activity change, negative = inhibition” value was -11.8%. For the compound `COc1ccc(-c2ccc3ncn(C4CC4)c(=O)c3n2)cn1`, the Potency is 39.8 µM (active). On to `O=C(CSc1ncnc2sccc12)c1ccc2c(c1)OCCCO2`, for which the “activity change, negative = inhibition” value was 3.77%. As for `Cn1c(=O)c2c(nc(SCC(=O)Nc3ccccc3)n2Cc2ccccc2Cl)n(C)c1=O`, the “activity change, negative = inhibition” value was 12.9%. Consider `NC(=O)c1ccc(NC(=O)C2(Cc3nc4ccccc4s3)CCCCC2)cc1`, for which the “activity change, negative = inhibition” value is -20.3%. Regarding `CCCCCOC(=O)COc1ccc2c(=O)c(Oc3cccc(C)c3)c(C(F)(F)F)oc2c1`, the “activity change, negative = inhibition” value was -13.5%. `COc1cccc(-c2ccnc3nc(Cc4cc(F)cc(F)c4)nn23)c1`: the Potency is 25.1 µM (active). As for `CCC(=O)c1ccc(OC(=O)c2cc3ccccc3oc2=O)cc1`, the “activity change, negative = inhibition” value was 8.43%. In the case of `Cn1cc(CC(=O)N2CCCc3ncc(C(=O)NCCOc4ccccc4)cc32)c2ccccc21`, the “activity change, negative = inhibition” value was -22.5%. Consider `CC(C)(C)c1ccc(N2C(=O)[C@@H]3C[C@@H](NC(=O)[C@@H](O)c4ccccc4)CCN3C2=O)cc1`, for which the “activity change, negative = inhibition” value is 1.01%. In the case of `COCCn1c(C(=O)NCc2ccncc2)nc2ccccc2c1=O`, the “activity change, negative = inhibition” value is 11.4%.
